# Several values for one entry are separate records, joined by “and”; a condition that tells them apart may be missing. Identical values can stand only once. Activity calls are given as the source filed them.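 The calls were made as follows, unless noted: active = compounds whose cell count with miR-34 switched on is under 0.7 times the count with it off; inactive = the rest.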
# How the values were obtained:
# [1] = sensitizers of A549 cells to miR-34 induction, primary screen, imaging, A549 dox-inducible miR-34, nuclei and caspase counts (AID 1347080); conditions: A549 miR-34 inducible, Hoechst nuclei count, 48 h; also: test concentration not given here
# [2] = survival rescue of mitochondrial mutant cells in low glucose, primary screen, MELAS cybrids, Rieske KO mouse fibroblasts, CellTiter-Glo (AID 1508586;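 active = mean z-score across replicates of 1.96 or higher in either the MELAS or the Rieske mutant cell line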;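 also: test concentration not given here; z relative to plate mean and SD of compound and empty wells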)
# [3] = viability rescue of complex I mutant cybrids, primary screen, cell-based, galactose medium, ATP luminescence (AID 1645843;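 active = z-score of at least 1.8 in each of two replicates, scored against plate mean and spread of sample wells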;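 also: positive z means more ATP and so rescue of galactose-driven cybrid death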); conditions: complex I mutant cybrid cells, 72 h, stronger effect = higher value
# [4] = stronger effect = lower value, cell number ratio, induced over uninduced
# [5] = measured here: relative caspase fold change +Dox/-Dox
# [6] = measured here: total cells with miR-34 induction, stronger effect = lower value
# [7] = measured here: total cells without miR-34 induction
# [8] = MELAS cybrid survival, CellTiter-Glo 48 h, stronger effect = higher value
# [9] = Rieske KO mouse fibroblast survival, CellTiter-Glo 72 h
SMILES,"fold change [1, 4]","fold change [1, 5]","cell count [1, 6]","cell count [1, 7]","z-score [2, 8]","z-score [2, 9]",z-score [3]
CCC1C(=O)N(C)CCN1C(=O)Nc1nc(C)ns1 (stereo unspecified),1.02 (inactive),1.35,8670,8510,-0.0427 (inactive),-0.105,-0.49 (inactive)
Cn1nc(NC(=O)Cn2cc(-c3nccc4occc34)cn2)c2ccccc21,0.83 (inactive),2.06,7280,8770,0.277 (inactive),-0.242,-0.345 (inactive)
NC(=O)Cc1c[nH]c2ccccc12,0.914 (inactive),0.482,8170,8950,0.728 (inactive),-0.479,0.1 (inactive)
Nc1ncc(Cc2ccccc2)s1,0.906 (inactive),0.514,8010,8850,-0.355 (inactive),-0.511,-0.26 (inactive)
CNC1CCC(c2ccc(Cl)c(Cl)c2)c2ccccc21 (stereo unspecified),0.897 (inactive) and 0.972 (inactive),1.54 and 0.385,3400 and 7100,3800 and 7300,-0.116 (inactive),-0.231,-1.88 (inactive)
CC1(C)CC(=O)c2c(N)ncnc2C1,0.894 (inactive),0.392,9160,10200,0.568 (inactive),-0.422,0.725 (inactive)
Cc1ccccc1-n1cc(-c2ccnc(NCCC3(O)CCN(C)CC3)n2)cn1,0.797 (inactive),1.49,8470,10600,0.152 (inactive),-0.0851,-0.43 (inactive)
Cc1nsc(NC(=O)N[C@@H]2CCCC[C@H]2c2ccccc2)n1,0.821 (inactive),1.15,7510,9150,0.535 (inactive),-0.546,1.12 (inactive)
CN(Cc1cnc2ccccc2n1)C(=O)Nc1n[nH]c(-c2ccco2)n1,0.886 (inactive),0.927,8010,9030,-0.974,3.4,0.175 (inactive)
NS(=O)(=O)c1ccc(CCC(=O)O)cc1,0.881 (inactive),0.214,8780,9960,0.234 (inactive),-0.0972,0.14 (inactive)
O=C(O)CCCCCNC(=O)NC1CCCCC1,0.882 (inactive),0.38,9190,10400,-0.568 (inactive),0.057,0.68 (inactive)
COc1cc(Cn2cnc3nccnc3c2=O)cc(OC)c1,0.919 (inactive),2.53,9000,9790,-0.417 (inactive),-0.582,-0.515 (inactive)
Cc1ncsc1-c1ccn(CC(=O)Nc2ccnn2C2CCCCC2)n1,0.823 (inactive),0.676,7140,8680,-0.424 (inactive),0.121,-0.57 (inactive)
O=C(O)C=Cc1ccccc1O,0.911 (inactive),0.83,8740,9590,0.0698 (inactive),0.0548,0.245 (inactive)
CCN(CC)C(=O)[C@]1(c2ccccc2)CC1CN (stereo partly specified),0.994 (inactive) and 0.915 (inactive),2.55 and 0.784,10600 and 8120,10700 and 8880,-0.247 (inactive),-0.165,0.315 (inactive)
CCOC(=O)c1c(C)n[nH]c1C,0.871 (inactive),0.655,8840,10200,0.691 (inactive),-0.58,0.425 (inactive)
O=S(=O)(Nc1cc(-c2cccs2)nn1-c1ccc(F)cc1)c1cccc(F)c1,0.903 (inactive),0.956,7390,8190,0.0617 (inactive),0.524,-1.46 (inactive)
COC(=O)CN1CCN(c2ncnc3sccc23)C(C)C1=O (stereo unspecified),0.854 (inactive),1.54,7880,9220,0.221 (inactive),0.142,-0.055 (inactive)
Cc1cc(NC(=O)Cn2ccc(-c3ncnn3C)n2)n(C2CCCCC2)n1,0.953 (inactive),1.19,9860,10400,0.129 (inactive),-0.435,-0.55 (inactive)
CC(C)C(=O)N1CCC(CNC(=O)c2ccno2)CC1,0.927 (inactive),0.833,9650,10400,0.208 (inactive),0.293,-0.57 (inactive)
Cc1ccc(-c2ncnc3scc(C)c23)c2cccnc12,0.907 (inactive),1.31,8040,8860,-0.0169 (inactive),-0.263,-0.425 (inactive)
CC(C)SC1OC(CO)C(O)C(O)C1O (stereo unspecified),0.887 (inactive),0.478,8290,9350,-0.322 (inactive),-0.813,0.635 (inactive)

SMILES,"fold change [1, 4]","fold change [1, 5]","cell count [1, 6]","cell count [1, 7]","z-score [2, 8]","z-score [2, 9]",z-score [3]
Cn1nc(-c2cccnc2)c2[nH]c(-c3ccc4c(c3)OCCO4)nc21,0.86 (inactive),1.08,5270,6130,12.6 (active),3.9,4.01 (active)
CN1CCC(CN(C)Cc2ccc(-c3nc(-c4ccncc4)cc(=O)[nH]3)cc2)CC1,0.939 (inactive),1.26,9330,9930,0.0899 (inactive),0.164,-0.495 (inactive)
CN(C)CCc1c[nH]c2ccc(CC3COC(=O)N3)cc12 (stereo unspecified),0.908 (inactive) and 0.936 (inactive),1.13 and 0.401,9680 and 7960,10700 and 8510,-0.0653 (inactive),0.00529,0.625 (inactive)
O=C(NCCc1nc2ccc(F)cc2[nH]1)c1cnccn1,0.896 (inactive),1.56,8500,9500,0.845 (inactive),-0.308,-0.435 (inactive)
CN1CCN(c2ncnc3sccc23)CC1=O,0.928 (inactive),1.32,9620,10400,-0.0885 (inactive),-0.276,-0.54 (inactive)
O=C(O)CNC(=O)NC1CCCCC1,0.908 (inactive),0.307,9060,9970,0.384 (inactive),-0.24,0.34 (inactive)
O=C1CCC(CC(=O)N2CCc3[nH]nc(-c4ccc5c(c4)OCO5)c3C2)N1 (stereo unspecified),0.953 (inactive),1.24,9140,9600,-0.575 (inactive),-0.976,-0.52 (inactive)
O=C(NCCc1ccco1)c1cc(C2CC2)[nH]n1,0.916 (inactive),1.14,9380,10200,0.356 (inactive),0.504,-0.495 (inactive)
Cc1cc(-c2cccc(OC(C)C)c2)nc(N)n1,0.871 (inactive),1.62,7710,8860,-1.21 (inactive),0.889,-0.56 (inactive)
O=C(O)CNC(=O)Cc1c[nH]c2ccccc12,0.855 (inactive),0.234,8420,9850,-0.685 (inactive),-0.0302,-0.545 (inactive)
CCN(CC)S(=O)(=O)c1cc(C(=O)Nc2ccccc2C(=O)O)ccc1Br,0.904 (inactive),0.416,8290,9170,-0.577 (inactive),0.639,0.82 (inactive)
CC(C)n1cc(-c2cc(C(=O)N(C)Cc3ccncc3)c3cc(F)ccc3n2)cn1,0.953 (inactive),1.49,7910,8290,-1.09 (inactive),0.3,-0.295 (inactive)
CC[C@H](C)C(=O)O[C@H]1C[C@H](O)C=C2C=C[C@H](C)[C@H](CC[C@@H]3C[C@@H](O)CC(=O)O3)[C@H]21,0.872 (inactive),2.14,9300,10700,0.0534 (inactive),-0.0126,0.555 (inactive)
COc1ccccc1-c1noc(Cc2ccc3c(c2)OCO3)n1,0.864 (inactive),2.45,7680,8890,0.0213 (inactive),1.35,1.62 (inactive)
Cc1cc(C)n(CCCNc2ncc(C)c(-c3cnn(C)c3)n2)n1,0.893 (inactive),1.21,8360,9370,-0.406 (inactive),0.144,-0.54 (inactive)
COCCn1cncc1CNc1nccc(-c2c(C)nn(C)c2C)n1,0.881 (inactive),0.975,8090,9180,-0.172 (inactive),-0.0475,-0.325 (inactive)
OB(O)c1cc2ccccc2s1,0.864 (inactive),0.659,7300,8450,-0.459 (inactive),0.539,0.265 (inactive)
O=S(=O)(O)CCCN1CCOCC1,0.928 (inactive),0.665,8750,9420,0.595 (inactive),-0.353,0.105 (inactive)
Cc1ccc(CN2CCN(c3ncnc4sccc34)CC2=O)cc1,0.911 (inactive),1.87,4200,4610,-0.0356 (inactive),-0.417,3.8 (active)
COc1ccc(F)c(-c2cccc(N)n2)c1,0.864 (inactive),1.37,8940,10300,-0.0723 (inactive),-0.237,-0.555 (inactive)
c1cc(CN2CCN3CCCC3C2)n(-c2nccs2)c1 (stereo unspecified),0.908 (inactive),1.4,8290,9130,0.256 (inactive),-0.144,-0.595 (inactive)

# Reference: PubChem BioAssay
